Source: PubChem BioAssay (NCI)
About 83,000 compounds went through this panel and 20% of them were active in at least one assay; those are over-represented in the sample as a whole.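 Step 1: grow cells in 96-well plates. Step 2: add test compound at a single concentration. Step 3: incubate 48 h. Step 4: record percent growth.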 Active and inactive are the calls of the source. The calls were made as follows: active = growth percent below 10; inactive = the rest.

Legend:
Assay in all cases: NCI-60 one-dose screen, 48 h (100 = growth as untreated, 0 = no growth, -100 = all killed)
Details in all cases: 10 µM unless noted
SK-MEL-2 melanoma = tested on: SK-MEL-2 melanoma
EKVX NSCLC = tested on: EKVX NSCLC
SN12C renal = tested on: SN12C renal
UO-31 renal = tested on: UO-31 renal
TK-10 renal = tested on: TK-10 renal
ACHN renal = tested on: ACHN renal
CAKI-1 renal = tested on: CAKI-1 renal
A498 renal = tested on: A498 renal
CCRF-CEM leukemia = tested on: CCRF-CEM leukemia
MOLT-4 leukemia = tested on: MOLT-4 leukemia

Measured: growth

CCOC(=O)c1ccc2c(c1)[n+](=O)c(C(=O)c1ccc3ccccc3c1)c(C(F)(F)F)n2[O-]
active: SK-MEL-2 melanoma -83.5% | EKVX NSCLC -56.8% | SN12C renal -99.2% | UO-31 renal -96% | TK-10 renal -89.7% | ACHN renal -100% | CAKI-1 renal -93.8% | A498 renal -62.4%

COc1cc(NC(=O)CSc2nc3ccc(Cl)cc3c(=O)n2-c2ccccc2)cc(OC)c1OC
inactive: SK-MEL-2 melanoma 99.8% | EKVX NSCLC 76.4% | SN12C renal 94.3% | UO-31 renal 51% | TK-10 renal 120% | ACHN renal 92.1% | CAKI-1 renal 83.3% | A498 renal 46.6% | CCRF-CEM leukemia 70.5%

C=C(C)[C@@H]1CC[C@]2(C(=O)NS(=O)(=O)c3ccccc3)CC[C@]3(C)[C@H](CC[C@@H]4[C@@]5(C)CC[C@H](OC(=O)NS(=O)(=O)c6ccccc6)C(C)(C)[C@@H]5CC[C@]43C)[C@@H]12
inactive: EKVX NSCLC 27.5% | SN12C renal 13% | TK-10 renal 24% | ACHN renal 14.6% | CAKI-1 renal 24.8%
active: SK-MEL-2 melanoma -6.1% | UO-31 renal 8.04% | A498 renal -2.66%

COc1cc(C2CC(c3ccc(Cl)cc3)=NN2C(C)=O)ccc1Oc1ccnc2cc(Cl)ccc12 (centres undefined)
inactive: SK-MEL-2 melanoma 67.2% | EKVX NSCLC 51.9% | SN12C renal 70.9% | UO-31 renal 57.5% | TK-10 renal 37.4% | ACHN renal 18.8% | CAKI-1 renal 26.1% | A498 renal 69% | CCRF-CEM leukemia 87.1% | MOLT-4 leukemia 97.4%

O=C1NN(C(=O)c2ccccc2)C(c2ccc(Cl)c(Cl)c2)=C/C1=C\c1ccccc1[N+](=O)[O-]
inactive: SK-MEL-2 melanoma 10.9% [6.75 µM] | EKVX NSCLC 32% [6.75 µM] | SN12C renal 30.7% [6.75 µM] | TK-10 renal 42.1% [6.75 µM] | ACHN renal 24% [6.75 µM] | CAKI-1 renal 24.1% [6.75 µM] | CCRF-CEM leukemia 17.4% [6.75 µM]
active: UO-31 renal -3.12% [6.75 µM] | A498 renal -10.9% [6.75 µM]

C/C(=N\Nc1ccc([N+](=O)[O-])cn1)c1ccc(N)cc1
inactive: SK-MEL-2 melanoma 100% | EKVX NSCLC 109% | SN12C renal 94.8% | UO-31 renal 87.7% | TK-10 renal 105% | ACHN renal 97.8% | CAKI-1 renal 101% | A498 renal 82.4% | CCRF-CEM leukemia 96.3%
active: MOLT-4 leukemia -11.7%

CCOC(=O)c1cnc(SCC)nc1SC#N
active: CAKI-1 renal -65.3%
inactive: SK-MEL-2 melanoma 96.1% | EKVX NSCLC 99.8% | SN12C renal 95.7% | UO-31 renal 95.2% | TK-10 renal 84.3% | ACHN renal 71.3% | A498 renal 106%

CC(C)(C)c1ccc(OC(=O)Nc2ccccc2)cc1
inactive: SK-MEL-2 melanoma 103% | EKVX NSCLC 111% | SN12C renal 100% | UO-31 renal 87% | TK-10 renal 98.7% | ACHN renal 102% | CAKI-1 renal 104% | A498 renal 97.7% | CCRF-CEM leukemia 87.1% | MOLT-4 leukemia 56.6%

OCCN(CCO)c1ccc2ccccc2c1
inactive: SK-MEL-2 melanoma 87.3% | EKVX NSCLC 102% | SN12C renal 94.2% | UO-31 renal 65% | TK-10 renal 97.6% | ACHN renal 106% | CAKI-1 renal 97.3% | A498 renal 110% | CCRF-CEM leukemia 109% | MOLT-4 leukemia 98.8%

CC1=CCC2C1CC=C(C)C(CC[C@H]1[C@@](C)(O)CCC3OC(C)(C)[C@H](OC(=O)c4ccccc4)CC[C@@]31C)C2(C)C (some centres undefined)
inactive: SK-MEL-2 melanoma 81.3% | EKVX NSCLC 69.6% | SN12C renal 80.6% | UO-31 renal 80.8% | TK-10 renal 97.5% | ACHN renal 94.1% | CAKI-1 renal 67.7% | A498 renal 110% | CCRF-CEM leukemia 99.6%

C=C(C)[C@@H]1CC[C@]2(C(=O)O)CC[C@]3(C)[C@H](CC[C@@H]4[C@@]5(C)C[C@@H](CC#Cc6ccc(C(C)=O)s6)[C@H](O)C(C)(C)[C@@H]5CC[C@]43C)[C@@H]12
inactive: SK-MEL-2 melanoma 51.9% | EKVX NSCLC 53.2% | SN12C renal 68% | UO-31 renal 56.6% | TK-10 renal 49.6% | ACHN renal 47.9% | CAKI-1 renal 40.7% | CCRF-CEM leukemia 44.7% | MOLT-4 leukemia 32.5%
active: A498 renal -3.73%

Oc1c(C(Nc2ccccc2Br)c2ccccc2)ccc2cccnc12 (centres undefined)
inactive: SK-MEL-2 melanoma 12.1% | EKVX NSCLC 23.4% | SN12C renal 24.7% | UO-31 renal 16.8% | TK-10 renal 30.3% | ACHN renal 13.5% | CAKI-1 renal 13.2% | A498 renal 47.7% | CCRF-CEM leukemia 17.3%
active: MOLT-4 leukemia 4.89%

CCCCCCCCCCCC1=NC(C)(C)CN1C(C)C
inactive: SK-MEL-2 melanoma 60.9% | EKVX NSCLC 57.5% | SN12C renal 61% | UO-31 renal 38% | TK-10 renal 81.6% | ACHN renal 61.6% | CAKI-1 renal 46.6% | A498 renal 76.7% | CCRF-CEM leukemia 29.3%

Clc1cc2nc(-c3ccccc3)c(-c3ccccc3)nc2cc1Cl
inactive: SK-MEL-2 melanoma 87.9% | EKVX NSCLC 82.6% | SN12C renal 90.4% | UO-31 renal 55.7% | TK-10 renal 123% | ACHN renal 93.7% | CAKI-1 renal 89.4% | A498 renal 82% | CCRF-CEM leukemia 88.2%

COC(=O)C(Br)(C(=O)OC)C(Br)C(Br)C(Br)c1ccccc1 (centres undefined)
inactive: SK-MEL-2 melanoma 83.6% | EKVX NSCLC 105% | SN12C renal 96.7% | A498 renal 101% | MOLT-4 leukemia 50.1%
active: UO-31 renal -8.98% | TK-10 renal -45.2% | ACHN renal -70% | CAKI-1 renal -69.6% | CCRF-CEM leukemia 0.438%

O=C1OCC2=C1C(c1ccccc1)c1cc3c(cc1N2CCO)CCC3 (centres undefined)
active: A498 renal -21.5%
inactive: SK-MEL-2 melanoma 17.1% | EKVX NSCLC 22.7% | SN12C renal 23.2% | UO-31 renal 38.1% | TK-10 renal 54.5% | ACHN renal 29.7% | CAKI-1 renal 26.7%

Cc1ccsc1C(=O)CC(=O)C(F)(F)C(F)(F)C(F)(F)F
inactive: SK-MEL-2 melanoma 115% | EKVX NSCLC 93% | SN12C renal 96.7% | UO-31 renal 86.5% | TK-10 renal 126% | ACHN renal 102% | CAKI-1 renal 92% | A498 renal 116% | CCRF-CEM leukemia 95.7% | MOLT-4 leukemia 110%

CCC(=O)NC1=C(Cl)C(=O)C(NC(=O)CC)=C(Cl)C1=O
inactive: SK-MEL-2 melanoma 111% | EKVX NSCLC 129% | SN12C renal 101% | TK-10 renal 50.5% | ACHN renal 21.2% | CAKI-1 renal 103% | A498 renal 130%
active: UO-31 renal 2.01% | CCRF-CEM leukemia -42.7% | MOLT-4 leukemia -41.3%

Clc1ccc(-c2cnc3nonc3n2)s1
inactive: SK-MEL-2 melanoma 93.6% | EKVX NSCLC 107% | SN12C renal 92.6% | UO-31 renal 64% | TK-10 renal 103% | ACHN renal 81.9% | CAKI-1 renal 94.1% | A498 renal 93.9% | CCRF-CEM leukemia 11.3% | MOLT-4 leukemia 47.2%

c1ccc(CCn2cccc2)nc1
inactive: SK-MEL-2 melanoma 101% | EKVX NSCLC 107% | SN12C renal 102% | UO-31 renal 94.3% | TK-10 renal 99.7% | ACHN renal 104% | CAKI-1 renal 91.1% | A498 renal 105% | CCRF-CEM leukemia 105% | MOLT-4 leukemia 18.7%

CCOC(=O)C1=C(C)NC(=S)NC1c1ccccc1 (centres undefined)
inactive: SK-MEL-2 melanoma 113% | EKVX NSCLC 97.6% | SN12C renal 103% | UO-31 renal 76.4% | TK-10 renal 104% | ACHN renal 99.6% | CAKI-1 renal 87.5% | A498 renal 86.3% | CCRF-CEM leukemia 109%

CC(C)(C)c1ccc(C(=O)Nc2sc3cc(O)ccc3c2C(N)=O)cc1
inactive: SK-MEL-2 melanoma 114% | EKVX NSCLC 94.6% | SN12C renal 78% | UO-31 renal 65.6% | TK-10 renal 133% | ACHN renal 74.1% | CAKI-1 renal 77.3% | A498 renal 107% | CCRF-CEM leukemia 50%

COc1cc(NC(=O)CSc2nc3ccc(Cl)cc3c(=O)n2Cc2ccccc2)cc(OC)c1OC
inactive: SK-MEL-2 melanoma 77.6% | EKVX NSCLC 83.2% | SN12C renal 88.5% | UO-31 renal 62.4% | TK-10 renal 72.9% | ACHN renal 57.6% | CAKI-1 renal 76.9% | A498 renal 11.7% | CCRF-CEM leukemia 93.8%

CCCCSc1ncnc2c1ncn2C1CCCCO1 (centres undefined)
inactive: SK-MEL-2 melanoma 104% | EKVX NSCLC 115% | SN12C renal 103% | UO-31 renal 91.2% | TK-10 renal 109% | ACHN renal 110% | CAKI-1 renal 110% | A498 renal 94.6% | CCRF-CEM leukemia 99.6% | MOLT-4 leukemia 96.9%

c1ccc2c(N=NSc3ncnc4nc[nH]c34)c3ccccc3nc2c1
active: SK-MEL-2 melanoma -23.6% | SN12C renal 4.81% | UO-31 renal 4.86% | ACHN renal -27.8% | A498 renal -8% | CCRF-CEM leukemia -4.86% | MOLT-4 leukemia -17.4%
inactive: EKVX NSCLC 16.7% | TK-10 renal 36.4% | CAKI-1 renal 19.7%

C=CCOc1ccc2c(C)cc(=O)oc2c1
inactive: SK-MEL-2 melanoma 129% | EKVX NSCLC 106% | SN12C renal 115% | UO-31 renal 115% | TK-10 renal 91.9% | ACHN renal 108% | CAKI-1 renal 97.9% | A498 renal 71% | CCRF-CEM leukemia 96.2% | MOLT-4 leukemia 107%

O=C1/C=C/[C@@H](O)[C@@H]2C[C@@H](O)C[C@H]2/C=C/CCC[C@H]([C@@H](O)CO)O1
inactive: SK-MEL-2 melanoma 98.4% | EKVX NSCLC 96.6% | SN12C renal 102% | UO-31 renal 68.3% | TK-10 renal 121% | ACHN renal 109% | CAKI-1 renal 97.6% | A498 renal 64% | CCRF-CEM leukemia 101% | MOLT-4 leukemia 103%

Cc1ccc([C@H]2c3[nH]c4ccccc4c3C[C@H]3C(=O)N(CCCCCCC(=O)NO)CC(=O)N23)cc1
inactive: SK-MEL-2 melanoma 56.7% | EKVX NSCLC 76.2% | SN12C renal 67.6% | UO-31 renal 57.2% | TK-10 renal 58.7% | ACHN renal 75.1% | CAKI-1 renal 51.2% | A498 renal 61.9% | CCRF-CEM leukemia 15.2% | MOLT-4 leukemia 10.9%
